Here are results for 47 sequences from paper PMC12820563, “FoxP3 forms a head-to-head dimer in vivo and stabilizes its multimerization on adjacent microsatellites”.

In all, about 16,000 sequences were measured (“rpm ratio (pull-down/input)”: median about 0.94, highest 2% from about 1.7 on). The list comes from a sample in which the highest values are over-represented; it also holds similar and randomly drawn sequences.

The target of the assay is T1, MBP-FoxP1dN (Mus musculus, UniProt P58462 326-579).
T1 sequence: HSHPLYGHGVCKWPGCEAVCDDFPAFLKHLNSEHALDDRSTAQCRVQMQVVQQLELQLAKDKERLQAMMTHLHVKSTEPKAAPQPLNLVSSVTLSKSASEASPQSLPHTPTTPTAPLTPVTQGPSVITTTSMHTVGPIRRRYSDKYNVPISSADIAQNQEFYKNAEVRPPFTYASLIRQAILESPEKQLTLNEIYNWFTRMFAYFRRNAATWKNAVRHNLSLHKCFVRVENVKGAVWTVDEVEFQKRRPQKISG
The experiment in a line: PD-seq (MBP pull-down with sequencing); 20 mM Tris-HCl pH 7.5, 100 mM NaCl, 1.5 mM MgCl2, 0.4 uM protein, 0.1 uM dsDNA library, 30 min, room temperature, amylose pull-down; high values mean tight binding. The conditions noted are these: protein: recombinant; tags: His6-MBP; chain copies: 2; dsDNA, one strand shown. In a few lines: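 Binding is reads-per-million enrichment of pull-down over input, with replicates pooled. It comes from 30 min room-temperature incubation in Tris pH 7.5 buffer with NaCl and MgCl2 of 0.4 µM His6-MBP-tagged, N-terminally truncated mouse FoxP3 or FoxP1 fragment from E. coli with 0.1 µM Klenow-filled degenerate double-stranded DNA library, followed by amylose resin capture, three washes and Illumina sequencing of the released DNA.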
On to “GATGATTGTTCTCCCAGCTGATGAATTCAAGATATCGAGTAAACAAATTTTCCTAATCTTTCTGTTCAAGCGCCATCTAC”, for which the binding signal was 0.908 RPM ratio (pull-down/input).

Consider “GATGATTGTTCTCCCAGCTGATGAATTCCGTCCTTCGAGTAAACAAATTTTCCTAATCTTTCTGTTCAAGCGCCATCTAC”, for which the binding signal was 0.801 RPM ratio (pull-down/input).

On to “GATGATTGTTCTCCCAGCTGATGAATTATTTTGTTCGAGTAAACAAATTTTCCTAATCTTTCTGTTCAAGCGCCATCTAC”, for which the binding signal was 1.32 RPM ratio (pull-down/input).

As for “GATGATTGTTCTCCCAGCTGATGAATTTTGTTTCTCGAGTAAACAAATTTTCCTAATCTTTCTGTTCAAGCGCCATCTAC”, the binding signal is 1.71 RPM ratio (pull-down/input).

Turning to “GATGATTGTTCTCCCAGCTGATGAATTCTCCCAATCGAGTAAACAAATTTTCCTAATCTTTCTGTTCAAGCGCCATCTAC”, the binding signal is 0.958 RPM ratio (pull-down/input).

Regarding “GATGATTGTTCTCCCAGCTGATGAATTATTGTCATCGAGTAAACAAATTTTCCTAATCTTTCTGTTCAAGCGCCATCTAC”, the binding signal is 1.86 RPM ratio (pull-down/input).

Regarding “GATGATTGTTCTCCCAGCTGATGAATTTTTGGTATCGAGTAAACAAATTTTCCTAATCTTTCTGTTCAAGCGCCATCTAC”, the binding signal is 1.09 RPM ratio (pull-down/input).

“GATGATTGTTCTCCCAGCTGATGAATTTCAAAGTTCGAGTAAACAAATTTTCCTAATCTTTCTGTTCAAGCGCCATCTAC”: the binding signal was 0.792 RPM ratio (pull-down/input).

Consider “GATGATTGTTCTCCCAGCTGATGAATTGACATTATCGAGTAAACAAATTTTCCTAATCTTTCTGTTCAAGCGCCATCTAC”, for which the binding signal is 1.5 RPM ratio (pull-down/input).

As to “GATGATTGTTCTCCCAGCTGATGAATTCGTCCCCTCGAGTAAACAAATTTTCCTAATCTTTCTGTTCAAGCGCCATCTAC”, the binding signal was 0.772 RPM ratio (pull-down/input).

For “GATGATTGTTCTCCCAGCTGATGAATTTTCATATTCGAGTAAACAAATTTTCCTAATCTTTCTGTTCAAGCGCCATCTAC”, the binding signal is 1.06 RPM ratio (pull-down/input).

Turning to “GATGATTGTTCTCCCAGCTGATGAATTGTTTTCTTCGAGTAAACAAATTTTCCTAATCTTTCTGTTCAAGCGCCATCTAC”, the binding signal was 2.03 RPM ratio (pull-down/input).

On to “GATGATTGTTCTCCCAGCTGATGAATTACTAATTTCGAGTAAACAAATTTTCCTAATCTTTCTGTTCAAGCGCCATCTAC”, for which the binding signal was 1.25 RPM ratio (pull-down/input).

With “GATGATTGTTCTCCCAGCTGATGAATTTAATTTGTCGAGTAAACAAATTTTCCTAATCTTTCTGTTCAAGCGCCATCTAC”, the binding signal was 1.25 RPM ratio (pull-down/input).

Consider “GATGATTGTTCTCCCAGCTGATGAATTAGTAACATCGAGTAAACAAATTTTCCTAATCTTTCTGTTCAAGCGCCATCTAC”, for which the binding signal was 1.45 RPM ratio (pull-down/input).

Turning to “GATGATTGTTCTCCCAGCTGATGAATTTCTATTATCGAGTAAACAAATTTTCCTAATCTTTCTGTTCAAGCGCCATCTAC”, the binding signal was 1.48 RPM ratio (pull-down/input).

For the sequence “GATGATTGTTCTCCCAGCTGATGAATTAGGTATATCGAGTAAACAAATTTTCCTAATCTTTCTGTTCAAGCGCCATCTAC”, the binding signal is 0.972 RPM ratio (pull-down/input).

As for “GATGATTGTTCTCCCAGCTGATGAATTATTATTGTCGAGTAAACAAATTTTCCTAATCTTTCTGTTCAAGCGCCATCTAC”, the binding signal was 3.2 RPM ratio (pull-down/input).

In the case of “GATGATTGTTCTCCCAGCTGATGAATTGTTATATTCGAGTAAACAAATTTTCCTAATCTTTCTGTTCAAGCGCCATCTAC”, the binding signal was 1.57 RPM ratio (pull-down/input).

For the sequence “GATGATTGTTCTCCCAGCTGATGAATTTGTATACTCGAGTAAACAAATTTTCCTAATCTTTCTGTTCAAGCGCCATCTAC”, the binding signal is 2.13 RPM ratio (pull-down/input).

Regarding “GATGATTGTTCTCCCAGCTGATGAATTCGAATCTTCGAGTAAACAAATTTTCCTAATCTTTCTGTTCAAGCGCCATCTAC”, the binding signal is 0.84 RPM ratio (pull-down/input).

For “GATGATTGTTCTCCCAGCTGATGAATTATCTTGGTCGAGTAAACAAATTTTCCTAATCTTTCTGTTCAAGCGCCATCTAC”, the binding signal is 0.937 RPM ratio (pull-down/input).

As to “GATGATTGTTCTCCCAGCTGATGAATTCCCACGATCGAGTAAACAAATTTTCCTAATCTTTCTGTTCAAGCGCCATCTAC”, the binding signal is 0.81 RPM ratio (pull-down/input).

Consider “GATGATTGTTCTCCCAGCTGATGAATTTATATTTTCGAGTAAACAAATTTTCCTAATCTTTCTGTTCAAGCGCCATCTAC”, for which the binding signal is 2.37 RPM ratio (pull-down/input).

Turning to “GATGATTGTTCTCCCAGCTGATGAATTAATTGTATCGAGTAAACAAATTTTCCTAATCTTTCTGTTCAAGCGCCATCTAC”, the binding signal is 1.44 RPM ratio (pull-down/input).

On to “GATGATTGTTCTCCCAGCTGATGAATTTTGTATTTCGAGTAAACAAATTTTCCTAATCTTTCTGTTCAAGCGCCATCTAC”, for which the binding signal is 1.42 RPM ratio (pull-down/input).

On to “GATGATTGTTCTCCCAGCTGATGAATTTATTAAATCGAGTAAACAAATTTTCCTAATCTTTCTGTTCAAGCGCCATCTAC”, for which the binding signal was 1.39 RPM ratio (pull-down/input).

Regarding “GATGATTGTTCTCCCAGCTGATGAATTCTTGCTGTCGAGTAAACAAATTTTCCTAATCTTTCTGTTCAAGCGCCATCTAC”, the binding signal is 1.45 RPM ratio (pull-down/input).

“GATGATTGTTCTCCCAGCTGATGAATTTTGTGTTTCGAGTAAACAAATTTTCCTAATCTTTCTGTTCAAGCGCCATCTAC”: the binding signal is 1.58 RPM ratio (pull-down/input).

As to “GATGATTGTTCTCCCAGCTGATGAATTTGGGTCTTCGAGTAAACAAATTTTCCTAATCTTTCTGTTCAAGCGCCATCTAC”, the binding signal was 0.904 RPM ratio (pull-down/input).

For “GATGATTGTTCTCCCAGCTGATGAATTACTATTTTCGAGTAAACAAATTTTCCTAATCTTTCTGTTCAAGCGCCATCTAC”, the binding signal was 2.29 RPM ratio (pull-down/input).

Turning to “GATGATTGTTCTCCCAGCTGATGAATTCATTGCATCGAGTAAACAAATTTTCCTAATCTTTCTGTTCAAGCGCCATCTAC”, the binding signal was 1.24 RPM ratio (pull-down/input).

With “GATGATTGTTCTCCCAGCTGATGAATTCGTTATTTCGAGTAAACAAATTTTCCTAATCTTTCTGTTCAAGCGCCATCTAC”, the binding signal was 1.14 RPM ratio (pull-down/input).

Turning to “GATGATTGTTCTCCCAGCTGATGAATTTTCTTATTCGAGTAAACAAATTTTCCTAATCTTTCTGTTCAAGCGCCATCTAC”, the binding signal was 0.953 RPM ratio (pull-down/input).

For “GATGATTGTTCTCCCAGCTGATGAATTTGTTATGTCGAGTAAACAAATTTTCCTAATCTTTCTGTTCAAGCGCCATCTAC”, the binding signal was 1.55 RPM ratio (pull-down/input).

With “GATGATTGTTCTCCCAGCTGATGAATTGTTTCTGTCGAGTAAACAAATTTTCCTAATCTTTCTGTTCAAGCGCCATCTAC”, the binding signal is 1.25 RPM ratio (pull-down/input).

For “GATGATTGTTCTCCCAGCTGATGAATTCTTTATGTCGAGTAAACAAATTTTCCTAATCTTTCTGTTCAAGCGCCATCTAC”, the binding signal was 1.04 RPM ratio (pull-down/input).

For “GATGATTGTTCTCCCAGCTGATGAATTTTGATTGTCGAGTAAACAAATTTTCCTAATCTTTCTGTTCAAGCGCCATCTAC”, the binding signal was 1.67 RPM ratio (pull-down/input).

Regarding “GATGATTGTTCTCCCAGCTGATGAATTTCTGACATCGAGTAAACAAATTTTCCTAATCTTTCTGTTCAAGCGCCATCTAC”, the binding signal is 0.96 RPM ratio (pull-down/input).

For the sequence “GATGATTGTTCTCCCAGCTGATGAATTATTAACATCGAGTAAACAAATTTTCCTAATCTTTCTGTTCAAGCGCCATCTAC”, the binding signal was 1.32 RPM ratio (pull-down/input).

For the sequence “GATGATTGTTCTCCCAGCTGATGAATTTCAGTTATCGAGTAAACAAATTTTCCTAATCTTTCTGTTCAAGCGCCATCTAC”, the binding signal was 1.02 RPM ratio (pull-down/input).

For the sequence “GATGATTGTTCTCCCAGCTGATGAATTACTACTATCGAGTAAACAAATTTTCCTAATCTTTCTGTTCAAGCGCCATCTAC”, the binding signal is 1.24 RPM ratio (pull-down/input).

For the sequence “GATGATTGTTCTCCCAGCTGATGAATTTTCAATATCGAGTAAACAAATTTTCCTAATCTTTCTGTTCAAGCGCCATCTAC”, the binding signal was 1.06 RPM ratio (pull-down/input).

“GATGATTGTTCTCCCAGCTGATGAATTTTTTACCTCGAGTAAACAAATTTTCCTAATCTTTCTGTTCAAGCGCCATCTAC”: the binding signal is 0.943 RPM ratio (pull-down/input).

For the sequence “GATGATTGTTCTCCCAGCTGATGAATTACGTAAATCGAGTAAACAAATTTTCCTAATCTTTCTGTTCAAGCGCCATCTAC”, the binding signal was 1.34 RPM ratio (pull-down/input).

With “GATGATTGTTCTCCCAGCTGATGAATTTAGGTACTCGAGTAAACAAATTTTCCTAATCTTTCTGTTCAAGCGCCATCTAC”, the binding signal is 0.947 RPM ratio (pull-down/input).

In the case of “GATGATTGTTCTCCCAGCTGATGAATTTTACGTATCGAGTAAACAAATTTTCCTAATCTTTCTGTTCAAGCGCCATCTAC”, the binding signal was 0.962 RPM ratio (pull-down/input).
